LANA-H2A inh: blockers of LANA interaction with H2A/H2B – biochemical, FP readout, HTS, primary screen; 320,000 compounds, 0.6% hits; inhibition, % (no concentration beside the values); Protein LANA1 (Human herpesvirus 8 type P (isolate GK18)), Q9QR71; AID 2629, 2010; cell-free LANA-H2A/H2B peptide, fluorescence polarization; in the data active = inhibition mostly above about 10%, no sharp cut-off; inactive = mostly below about 6.7%
HTR2A ag: mouse Htr2a agonists via beta-arrestin recruitment, primary screen, cell-based, luminescence. 5-hydroxytryptamine receptor 2A (Mus musculus), P35363. 360,000 compounds, 0.66% hits. activation, % at 7.6 µM. CHO-K1 mHTR2A beta-arrestin complementation; percent of 30 µM serotonin response;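 active = activation above a run cutoff, the mean activation of all tested compounds plus 3 SD, cut at about 14% in these data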;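 also: 0% = plate median of compound wells and 100% = 30 µM serotonin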
HDAC3 inh: HDAC3 deacetylase inhibitors, primary screen, biochemical, fluorescence, cell-free homogeneous; Histone deacetylase 3 (Homo sapiens), O15379; recombinant HDAC3, fluorogenic peptide/trypsin coupled; inhibition, % at 8.3 µM; 320,000 compounds, 0.15% hits; in the data active = inhibition above about 26%, passing the limit was not always enough
Target sequence (O15379 whole entry, looked up): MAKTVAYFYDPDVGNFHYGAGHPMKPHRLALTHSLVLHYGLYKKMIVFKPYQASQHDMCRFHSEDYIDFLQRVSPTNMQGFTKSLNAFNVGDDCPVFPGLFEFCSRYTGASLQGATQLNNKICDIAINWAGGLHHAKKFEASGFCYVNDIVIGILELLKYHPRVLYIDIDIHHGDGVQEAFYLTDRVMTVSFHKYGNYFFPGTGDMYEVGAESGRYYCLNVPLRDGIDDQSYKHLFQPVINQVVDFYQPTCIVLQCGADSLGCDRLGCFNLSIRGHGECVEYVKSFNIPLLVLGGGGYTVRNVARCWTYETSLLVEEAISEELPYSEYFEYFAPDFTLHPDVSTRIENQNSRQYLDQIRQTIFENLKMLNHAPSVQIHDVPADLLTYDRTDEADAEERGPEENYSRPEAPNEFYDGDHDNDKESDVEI
Fh CTSL1 inh: Fasciola hepatica cathepsin L1 inhibitors, primary screen, counter-screen for PFM18AAP inhibitor project, biochemical, QFRET, fluorogenic peptide substrate | 300,000 compounds, 0.49% hits | AID 1906, 2009 | inhibition, % at 5.96 µM | recombinant F. hepatica cathepsin L1, Z-Leu-Arg-MCA fluorescence;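 active = inhibition above the mean of all tested compounds plus 3 SD, set per screening campaign, cut at about 17% in these data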;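 also: 0% = plate median of test compound wells and 100% = 1 µM Z-Phe-Ala-diazomethylketone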
MOR ag counter: OPRM1 agonists via beta-arrestin recruitment, confirmation, counter-screen for mouse HTR2A agonist project, cell-based, luminescence, single concentration; shares compounds with HTR2A ag; U2OS OPRM1 beta-arrestin PathHunter; DMSO 0%, DAMGO 9.3 µM 100%; activation, % at 9.3 µM; 2,300 compounds, 5.3% hits; AID 624380, 2012;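 active = mean activation above the mean of DMSO-only wells plus 3 SD, cut at about 0.5% in these data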
HTR2A ag conf: mouse HTR2A agonists, beta-arrestin recruitment, confirmation, cell-based, luminescence, CHO-K1 PathHunter, triplicate. shares compounds with HTR2A ag. AID 624381, 2012. activation, % at 7.6 µM. DMSO 0%, 30 µM serotonin 100%. 2,300 compounds, 19% hits;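 active = mean activation across triplicates above the hit threshold derived in the original primary screen, cut at about 15% in these data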
* marks the source's active call; other numbers are inactive results. Rows were chosen to be rich in hits. Some 1.7% of all compounds tested hit in one or more screens of this group.

Screening CCCCOc1ccc(C(=O)NCC(=O)NNC(=O)C2COc3ccccc3O2)cc1 (configuration not stated) returned LANA-H2A inh -1, HTR2A ag 0 and HDAC3 inh 3.
For CCOC(=O)CSc1nnc([C@H](Cc2ccccc2)NC(=O)OC(C)(C)C)o1 the results were LANA-H2A inh 6, HTR2A ag 3, HDAC3 inh 0 and Fh CTSL1 inh -1.
`Cc1ccc(NC(=O)CCN2C(=O)c3ccccc3C2=O)cc1` gave LANA-H2A inh 1, HTR2A ag 23*, HDAC3 inh 7, Fh CTSL1 inh 8, MOR ag counter 0 and HTR2A ag conf -3.
For CCc1noc(C)c1C(=O)Nc1nc(-c2ccccc2)c(C(C)=O)s1 the results were LANA-H2A inh -1, HTR2A ag 35*, HDAC3 inh 2, MOR ag counter -1 and HTR2A ag conf 9.
Screening CC1(C(=O)NS(=O)(=O)c2ccc(Cl)cc2)CCN1C(=O)c1ccccc1 (configuration not stated) returned HTR2A ag 10.
For CC(C)c1nc2c(c(=O)n(C)c(=O)n2C)n1C the results were LANA-H2A inh 2, HTR2A ag -2, HDAC3 inh 0 and Fh CTSL1 inh 0.
For C=CCC[C@@H](Cc1ccc(F)cc1)C(=O)OC[C@@H]1CCCN1C(=O)[C@H](CC=C)CC(=O)N[C@H](CO)Cc1ccccc1 the results were LANA-H2A inh -8, HTR2A ag -7 and HDAC3 inh 18.
Cc1cc(CNC(=O)c2cccc(OC3CCN(S(=O)(=O)N(C)C)CC3)c2)on1 was read as LANA-H2A inh 4, HTR2A ag 15*, HDAC3 inh 8, Fh CTSL1 inh -2, MOR ag counter 0 and HTR2A ag conf 0.
COc1ccc(CN(Cc2cc3cc(C)ccc3[nH]c2=O)C(=O)N(C)C)cc1 was read as LANA-H2A inh 11, HTR2A ag -2, HDAC3 inh 2 and Fh CTSL1 inh 3.
Screening CCOC(=O)C1=CCN(Cc2ccccc2)CC1 returned LANA-H2A inh 5, HTR2A ag 19*, HDAC3 inh -2, Fh CTSL1 inh -4, MOR ag counter 0 and HTR2A ag conf 80*.
COc1ccc(NC(=O)CSc2nnc(CC(=O)Nc3ccc(F)cc3)n2C)cc1 was read as LANA-H2A inh -1, HTR2A ag 9, HDAC3 inh -6 and Fh CTSL1 inh 5.
Screening COc1cc(OC)cc(-c2c(-c3ccsc3)c3cc(Br)ccc3n2C)c1 returned LANA-H2A inh -2, HTR2A ag 15*, HDAC3 inh -2, MOR ag counter 0 and HTR2A ag conf -2.
COc1ccc(CCN2CC(C(=O)OCC(=O)N(C)CC(=O)Nc3ccccc3Cl)CC2=O)cc1OC (configuration not stated) was read as HTR2A ag 6.
For O=C(c1ccco1)N1CCN(CCCCOc2ccc(F)cc2)CC1 the results were LANA-H2A inh 1, HTR2A ag 19*, HDAC3 inh 0, Fh CTSL1 inh 1, MOR ag counter -1 and HTR2A ag conf 63*.
Screening CCOc1ccccc1N=C1SCC(C)N1C(=O)C1CCN(c2ncnc3sc(C)c(C)c23)CC1 (configuration not stated) returned HTR2A ag -6.
`O=C1NC(=S)N(C(=O)c2ccc(F)cc2)/C1=C/c1ccccc1` gave LANA-H2A inh -1, HTR2A ag -1, HDAC3 inh 5 and Fh CTSL1 inh 6.
Screening COc1ccc(NC(=O)CSc2nc3ccccc3c(=O)n2CCCN2CCC(C)CC2)c(OC)c1 returned LANA-H2A inh -3, HTR2A ag 61*, HDAC3 inh 5, Fh CTSL1 inh 5, MOR ag counter -1 and HTR2A ag conf 18*.
For COC(=O)c1cc(=O)nc(NN=Cc2ccc(OC)cc2)s1 the results were HTR2A ag 17*, MOR ag counter 0 and HTR2A ag conf 0.
